Bioassay records (PubChem)
Myeloid diff MLP: myeloid differentiation induction; AID 624256; hit rate 1% among 360,000; ER-HoxA9 myeloid progenitors, lysozyme-GFP differentiation, flow cytometry; calls only at 10 µM;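 active means normalized GFP-positive differentiation at or above the plate's own cutoff, the solvent-only control mean plus 3 SD; inconclusive means no clear call, values can overlap the other calls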;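 further: cells exposed to compound for four days before flow analysis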
NOD2 RIPK2 PPI: NOD2-RIPK2 protein interaction inhibition | AID 624267 | hit rate 0.38% among 360,000 | inhibition, % at 4.98 µM | CHO BLA complementation NOD2-RIPK2, CCF4 ratio; in the data active means inhibition above about 21%;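 further: 0% = vehicle only and 100% = reference blocker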
TLR4-MyD88 BLA: inhibitors of human TLR4-MyD88 binding; O00206+Q99836; HeLa CL3-4 TLR4/MyD88 BLA complementation, FRET ratio; inhibition, % at 8.4 µM; hit rate 0.18% among 200,000; AID 861; in the data active means inhibition above about 25%;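 further: 0% = vehicle and 100% = reference inhibitor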
TLR9-MyD88 inh: TLR9-MyD88 interaction inhibition; inhibition, % at 4.98 µM; Q9NR96+Q99836; hit rate 0.21% among 340,000; CHO BLA complementation TLR9-MyD88, CCF4 FRET ratio;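 active means inhibition above the mean over all tested compounds plus 3 SD, cut at about 21% in these data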;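 further: 0% = DMSO only wells and 100% = clavulanate BLA inhibitor control wells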
Myeloid diff: promotes myeloid progenitor differentiation; shares compounds with Myeloid diff MLP; ER-HoxA9 myeloid progenitors, GFP/Mac1 double-positive flow; calls only; hit rate 2% among 2,300; AID 651706;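 active means share of green or green-and-red cells above 9 and 9% in run 1 or 4 and 3% in run 2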
GFP autofluor: flagged as fluorescent in myeloid differentiation counter-screen | shares compounds with Myeloid diff MLP | ER-HoxA9 myeloid progenitors, no estrogen, GFP autofluorescence flow cytometry; vehicle wells 0%, positive control 100% | fluorescence response, % (concentration not given with the values) | hit rate 7.4% among 2,300 | AID 651707;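 active means over 5% cells positive for green fluorescent reporter, or over 2% positive for both it and APC stain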;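 further: range taken on the double positive population between DMSO and positive control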
* marks the source's active call; other numbers are inactive results; i = inactive; ? = inconclusive; · = not tested or not shown; + = active, no number. Compounds with a hit are over-represented: about 1.5% of the library has one in this group of screens.

SMILES	Myeloid diff MLP	NOD2 RIPK2 PPI	TLR4-MyD88 BLA	TLR9-MyD88 inh	Myeloid diff	GFP autofluor
CCC(C)c1ccc(S(=O)(=O)N2CCN(C(=O)CN3C(=O)NC(C)(C4CC4)C3=O)CC2)cc1 (stereo not given)	i	3	·	-5	·	·
Cc1onc(-c2ccccc2)c1C(=O)OCC(=O)N1CCCCC1	i	-12	·	-7	·	·
O=C(N/N=C/c1ccncc1)c1cc([N+](=O)[O-])cc([N+](=O)[O-])c1O	i	1	3	-7	i	0
COc1ccc(Cc2nnc(NC(=O)C3CCCO3)s2)cc1OC (stereo not given)	+	1	-3	-5	i	0
CON1C(=O)C(=O)N(OC)C(C)(C)C1C (stereo not given)	i	-12	1	3	i	0
C=CCOc1ccc(C2C(C(=O)c3ccco3)=C(O)C(=O)N2Cc2cccnc2)cc1 (stereo not given)	i	-4	-10	-13	i	13*
CCN1/C(=C/c2cc[n+](CCCS(=O)(=O)[O-])c3ccccc23)Sc2ccccc21	+	-9	-3	0	i	14*
CCn1c(/C=C/c2ccccc2)nc2ccccc21	i	-5	6	7	·	·
COc1ccc(/C=C(/C(=O)c2cccs2)N2C=CC=CC2=C(C#N)C#N)cc1	i	0	-5	15	·	·
COc1ccc(CN2CCN(C(=O)c3ccccc3C(=O)c3ccccc3)CC2)cc1F	i	-8	·	5	·	·
CC(C)Oc1ccccc1C1NC(=O)CCC1[N+](=O)[O-] (stereo not given)	i	-9	·	-10	i	0
CCOc1ccccc1NC(=O)C(OC(=O)c1ccc(NC(=O)CC#N)cc1)c1ccccc1 (stereo not given)	+	-5	·	2	i	5.3*
COc1ccc(CC(N)c2csc(Nc3ccc(C(=O)c4ccccc4)cc3)n2)cc1 (stereo not given)	i	2	·	·	·	·
O=C(O)c1ccc(-c2ccc(/C=c3/sc4nc5ccccc5n4c3=O)o2)cc1Cl	i	-2	·	-1	i	0
COc1cc(C(=O)N2CCCC(c3nc(-c4cccs4)no3)C2)cc(OC)c1OC (stereo not given)	i	-7	-1	1	i	1
COc1ccc(C(C)(NC(C)=O)c2nc(-c3cccc(F)c3)cs2)cc1 (stereo not given)	i	2	·	·	·	·
COC(=O)CC1OCC=C2CN3CCC45C6=CC(=O)C(=O)C([N+](=O)[O-])=C6NC4C1C2CC35 (stereo not given)	i	-9	·	·	·	·
COc1ccc(-c2cc(C(=O)NCc3cccc(C(F)(F)F)c3)[nH]n2)c(C)c1	i	-2	·	·	·	·
COc1cc2[nH]c(=O)n(CCC(=O)N3CC=C(c4ccccc4)CC3)c(=O)c2cc1OC	i	4	0	-5	·	·
CC(=O)Nc1ccc(C(=O)N2CCCC(c3cc(C(=O)NCc4ccc(F)cc4)no3)C2)cc1 (stereo not given)	i	-2	·	·	·	·
CCC(C)N(C(=O)Cn1nnc2ccccc21)C(C(=O)NCc1ccco1)c1cccc(OC)c1 (stereo not given)	i	-9	8	-10	i	0
COc1ccc(Cn2c(=O)c3[nH]cnc3n(-c3ccccc3C)c2=O)cc1	i	-6	·	0	i	2
COc1cc(C(=O)NCC(c2ccco2)N2CCCC2)ccc1OCc1ccc(Cl)cc1Cl (stereo not given)	+	11	·	-8	i	4
CNc1nc(Oc2ccc3sc(C)nc3c2)c2sccc2n1	i	0	·	·	·	·
N#Cc1ccccc1C[C@H](N)C(=O)NC[C@H]1O[C@@H](n2cnc3c(N)ncnc32)[C@H](O)[C@@H]1O	i	2	·	·	·	·
SMILES	Myeloid diff MLP	NOD2 RIPK2 PPI	TLR4-MyD88 BLA	TLR9-MyD88 inh	Myeloid diff	GFP autofluor
CCN1CCN(c2ccc(S(=O)(=O)N3CCCCC3)cc2NC(=O)/C=C/c2ccc(OC(F)F)cc2)CC1	i	1	·	-3	i	0
Fc1cccc(Cc2c(-c3ccccc3)nc3ccc(Cl)cn23)c1	i	7	·	·	·	·
CCc1ccc2c(c1)cc(CN(C(=S)Nc1ccccc1C)C1CC1)c1nnnn12	i	2	-3	-4	i	0
Cc1nn(-c2ccccc2)c(N2CCCC2)c1/C=N/NC(=S)Nc1ccccc1F	+	4	-5	7	+	1
O=C(CSc1nnnn1-c1ccc(F)cc1)Nc1ccc(N2CCOCC2)c(Cl)c1	+	-1	-6	7	i	0
O=C(Nc1ccc(OC(F)F)cc1)c1ccccn1	i	-5	5	4	·	·
C[C@@H]1CN([C@@H](C)CO)S(=O)(=O)c2ccc(Br)cc2O[C@H]1CN(C)C(=O)CN(C)C	+	-13	·	5	i	0
COc1cc2[nH]c(=O)n(CCCC(=O)N3CC=C(c4ccccc4)CC3)c(=O)c2cc1OC	+	4	-9	2	i	0
CC1(Oc2ccc3ccccc3c2)CCN(Cc2ccc(OC(F)(F)F)cc2)C1 (stereo not given)	i	-1	·	·	·	·
Cc1ccc(C(=O)C[n+]2cccc3ccccc32)cc1	+	-5	-1	3	i	1
CCn1c(O)c(C=Nc2ccccc2)sc1=S	·	·	-3	·	·	·
O=S(=O)(NCc1ccco1)c1ccc2c(c1)Cc1ccccc1-2	i	-9	4	0	i	0
CCOC(=O)c1ccc(NC(=O)Cn2nc(C)c3ccccc3c2=O)cc1	i	-10	·	3	·	·
COc1cccc(-c2csc(N3CCN(CC(=O)NNC(=O)c4ccc(Cl)cc4)CC3)n2)c1	i	4	-2	3	i	0
O=C(/C=C/c1ccccc1Cl)Nc1ccncc1	+	-14	-12	9	i	0
N#C/C(=C\Nc1ccc2cn[nH]c2c1)c1nc(-c2ccccc2)cs1	i	-2	-20	-22	·	·
Cc1cccc(-c2ccc3[nH]c4c(c3c2)CCN2C[C@H]3[C@H](C)ON(C)[C@H]3C[C@@H]42)c1	i	11	·	7	·	·
CCOC(=O)[C@]12CCC=C1N(Cc1cccc3ccccc13)C(=O)[C@H](CC(=O)N1CCSCC1)C2	i	-4	·	·	·	·
CN(C(=O)c1cccc(NC(=O)Cc2cccc(NC(=O)C3CCCN(C(=O)C4CCC4)C3)c2)c1)C1CCC1 (stereo not given)	i	-15	·	-16	·	·
Cn1cc(CN(CCCN2CCOCC2)C(=S)Nc2cccc(Cl)c2)c2ccccc21	+	-6	13	-16	i	0
COc1ccc(CCNC(=O)c2nn(C)cc2Cl)cc1	+	-9	-16	5	i	0
COc1cc2oc(=O)cc(-c3ccc(-c4ccc(C)cc4)cc3)c2c(OC)c1OC	i	-1	·	-3	·	·
Cc1cc(C)cc(C(O)c2ncc(-c3ccc(F)cc3)[nH]2)c1 (stereo not given)	i	-5	·	·	·	·
